Values joined by “and” are separate entries in the source; they are usually repeats but may differ in a detail not shown here. Equal values may be shown once. Unmarked numbers belong to inactive results. Calls follow the shape of the full dose curve.
Each compound was assayed against Glucocorticoid receptor (Homo sapiens) (UniProt P04150) (assay: GR-EFC Redistribution (AID 451)). Conditions: CHO-K1 GR-EFC translocation, beta-gal luminescence, 2 h.
How it was run: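 Translocation of GR-ED fusion to nuclear EA restores b-gal, read by luminescence after 1 h room-temperature detection. Engineered CHO-K1 biosensor cells, 1,000/well, exposed 2 h at 37 C to titrations up to 46 uM final.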
Potency is read from the fitted curve at half-maximal effect.

Sequence of Glucocorticoid receptor (Homo sapiens) (P04150 whole entry, looked up, the tested form may be a part): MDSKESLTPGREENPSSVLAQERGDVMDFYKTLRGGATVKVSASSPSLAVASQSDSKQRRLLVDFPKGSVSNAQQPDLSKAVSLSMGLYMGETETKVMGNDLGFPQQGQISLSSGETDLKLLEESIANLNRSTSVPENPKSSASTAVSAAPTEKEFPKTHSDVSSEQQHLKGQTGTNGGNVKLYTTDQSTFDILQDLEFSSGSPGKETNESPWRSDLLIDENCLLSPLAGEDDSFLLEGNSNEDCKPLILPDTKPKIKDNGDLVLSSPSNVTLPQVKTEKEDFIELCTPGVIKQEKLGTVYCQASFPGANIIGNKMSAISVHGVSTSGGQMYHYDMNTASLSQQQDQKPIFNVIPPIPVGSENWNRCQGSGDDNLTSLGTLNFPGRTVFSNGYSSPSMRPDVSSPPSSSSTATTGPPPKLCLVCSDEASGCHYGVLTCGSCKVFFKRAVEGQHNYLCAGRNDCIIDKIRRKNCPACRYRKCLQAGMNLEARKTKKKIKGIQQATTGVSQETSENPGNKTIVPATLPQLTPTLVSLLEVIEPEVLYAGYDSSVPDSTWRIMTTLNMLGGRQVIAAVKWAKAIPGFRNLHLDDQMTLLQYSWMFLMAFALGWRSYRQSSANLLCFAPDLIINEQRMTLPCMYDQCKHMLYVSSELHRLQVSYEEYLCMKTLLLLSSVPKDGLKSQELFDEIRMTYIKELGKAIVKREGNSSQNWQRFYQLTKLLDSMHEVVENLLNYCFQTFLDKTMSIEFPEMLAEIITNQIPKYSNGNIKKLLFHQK

| SMILES | Potency |
| --- | --- |
| Cc1cc2c(C(C)C)c(O)c(O)c(C=O)c2c(O)c1-c1c(C)cc2c(C(C)C)c(O)c(O)c(C=O)c2c1O | > 20.6 µM and > 46 µM |
| CC(C)C[C@H](NC(=O)[C@@H](O)[C@H](N)Cc1ccccc1)C(=O)O | > 46 µM |
| Cc1oncc1C(=O)Nc1ccc(C(F)(F)F)cc1 | > 46 µM and > 20.6 µM |
| Cc1ccc2c(c1)C(=O)[C@@]1(O)CCN(c3ccccc3)C1=N2 | > 46 µM |
| CCOC(=O)N1CCC(=C2c3ccc(Cl)cc3CCc3cccnc32)CC1 | > 46 µM |
| CCC(C)(C)C(=O)O[C@H]1C[C@@H](C)C=C2C=C[C@H](C)[C@H](CC[C@@H]3C[C@@H](O)CC(=O)O3)[C@H]21 | > 46 µM |
| Cc1cn[nH]c1 | > 46 µM |
| CCN(c1ccccc1)c1cc(NC)[n+](C)c(C)n1 | > 46 µM |
| CC(C)(Sc1ccc(CCN(CCCCC2CCCCC2)C(=O)NC2CCCCC2)cc1)C(=O)O | > 46 µM |
| CN1CCN(CCCN2c3ccccc3Sc3ccc(C(F)(F)F)cc32)CC1 | > 46 µM and > 20.6 µM and > 9.22 µM |
| O=NN(CCCl)C(=O)NCCCl | > 46 µM |
| NNCCc1ccccc1 | > 46 µM and > 20.6 µM |
| NC(=O)c1ccc(-c2nc(-c3ccc4c(c3)OCO4)c(-c3ccccn3)[nH]2)cc1 | > 46 µM |
| N[C@@H]1CONC1=O | > 46 µM and > 20.6 µM |

Source: PubChem BioAssay (NCATS)
